# This is a sample that favours compounds with a hit; in the whole collection about 19% have one here.
# AMA1-RON2 inh: inhibitors of Plasmodium falciparum AMA1-RON2 interaction; Potency, µM (doses to about 58.2 µM), for the others: top-dose activity change, negative = inhibition, usual class: inhibitors; AlphaScreen AMA1-biotinylated RON2 peptide binding; hit rate 0.2% among 360,000;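 also: potency is read from the fitted curve at half-maximal effect; 0% = vehicle wells and -100% = peptide control; nearly all actives have a fitted effect of over 45% in size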
#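 AMA1 (3D7) with his tag at 25 nM final met compounds first, then biotinylated RON2 peptide at 25 nM; detection used donor plus acceptor beads, 10 µg/mL apiece, read by AlphaScreen after 30 min at room temperature.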
# SARS PLP yeast: blocks SARS-CoV papain-like protease in a yeast assay; Potency, µM (doses to about 32.9 µM), without a hit: at the top dose activity, positive = growth rescue, hits mostly activators; AID 485353; hit rate 0.19% among 330,000; S. cerevisiae expressing SARS-CoV PLpro, growth rescue; calls by dose curve; also: potency is read from the fitted curve at half-maximal effect; 0% is about no effect; nearly all actives have a fitted effect of over 55% in size
# CHX counter: affects cycloheximide protein synthesis inhibition readout, counter-screen. cell reporter, cycloheximide protein synthesis inhibition counterscreen. max response, %. hit rate 12% among 300,000. AID 2314; in the data active = max response mostly above about 13%, no sharp cut-off; inactive = mostly below about 14%; also: read at 38.3 µM for the half of the compounds with a filed dose; 0% is about no effect
# Pf growth 48h: P. falciparum growth inhibition at 48 hours (one generation); P. falciparum luciferase growth in erythrocytes, 48 h; Potency, µM (titrated, usually from 28.7 µM), inactives show at the top dose activity change, negative = inhibition, hits mostly inhibitors; hit rate 5.9% among 310,000; AID 504832; also: potency is read from the fitted curve at half-maximal effect; % is scaled to controls: 0 for no effect and ±100 for the full control effect
#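 Growth was read as firefly luciferase luminescence after a 48 h, 37 C, 5% CO2 exposure of compounds to reporter-bearing P. falciparum cultures (0.1% parasitemia, 2% hematocrit final) in Albumax-supplemented RPMI 1640.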
# Pf growth 96h: inhibits malaria parasite growth, 96 h | P. falciparum luciferase reporter growth, 96 h | Potency, µM (top dose mostly 28.7 µM), for inactives: at the highest dose activity change, negative = inhibition, hits mostly inhibitors | hit rate 6.9% among 320,000 | AID 504834; also: potency is read from the fitted curve at half-maximal effect; % is scaled to controls: 0 for no effect and ±100 for the full control effect
#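 Plates of compound plus infected erythrocytes (2% hematocrit, 0.05% parasitemia final) incubate 96 hours, 37 C, 5% CO2. Detection reagent added; reduced luminescence from the parasites' luciferase reporter flags inhibition.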
# Shiga toxin inh: blocks Shiga toxin action in Vero cells. Vero cells, Shiga toxin protein synthesis inhibition reporter. inhibition, % at 38.7 µM. hit rate 9.2% among 290,000; in the data active = inhibition mostly above about 28%, no sharp cut-off; inactive = mostly below about 43%; also: 0% is about no effect
# An asterisk follows results filed as active; ? = inconclusive; . = no result given; + = active, no number; [ ] = remark or other dose. Unless noted, calls follow the shape of the dose curve; as a rule, active = well fitted curve in the direction sought with a large enough effect; inconclusive = small, poorly fitted or top-dose-only effect, or another doubt; inactive = no such curve, though single readings can be large; an effect the other way counts as inactive or inconclusive.
SMILES,AMA1-RON2 inh,SARS PLP yeast,CHX counter,Pf growth 48h,Pf growth 96h,Shiga toxin inh
Cc1ccc2c(c1)NCCO2,-1%,6%,-4,0%,?,-14
O=C1CNC(=O)/C1=C\N1CCCCC1,2%,-5%,-2,-8%,.,24
COc1cccc(-c2cn(-c3cccc(C(F)(F)F)c3)c(=S)[nH]2)c1,53%,1%,13,10µM*,?,-3
Nc1c(C(=O)Nc2cccc(F)c2)nnn1-c1ccc2c(c1)OCCO2,-1%,4%,20*,134%,135%,70*
Cc1sc2ncnc(N3CCN(Cc4ccccc4)CC3)c2c1-c1ccccc1,-2%,10%,-8,12µM*,10µM*,0
COc1ccc2nc(NC(=O)CSc3n[nH]c(N)n3)sc2c1,56%,-3%,.,59%,68%,.
CNC[C@H](CC1CCCCC1)NC[C@H](CO)NCC1(c2ccccc2)CC1,104%,-6%,-2,?,?,-3
Clc1ccc(C2=NOC(c3nnc(-c4ccccc4)o3)C2)cc1 (stereo not drawn),-1%,2%,-2,4%,32%,-2
COc1cccc(N(C(=O)CCl)C(C(=O)NCCc2ccccc2)c2cccs2)c1 (stereo not drawn),4%,-21%,-2,12µM*,9.3µM*,-15
COc1ccc(-c2cn[nH]c2N)cc1,3%,-12%,11,36%,.,-3
CN(C)N1C(N)=C(C#N)C(c2cccc3ccccc23)C2=C1CC(c1ccccc1)CC2=O (stereo not drawn),29%,0%,6,9.3µM*,?,-7
C[C@H]1CN([C@@H](C)CO)C(=O)CCCn2cc(nn2)CO[C@@H]1CN(C)C(=O)OCc1ccccc1,18%,.,.,.,.,.
C#CCCc1cscc1/C=[N+](\[O-])c1ccc(C(=O)OCC)cc1,-19%,6%,.,8.3µM*,?,.
COc1ccc(CC(N)C(=O)NC2C(CO)OC(n3cnc4c(N(C)C)ncnc43)C2O)cc1 (stereo not drawn),.,.,.,0.38µM*,0.34µM*,.
CC(C)(C)c1ccc(/C=C/C(=O)NC2=NCCS2)cc1,-3%,-15%,54*,-2%,-13%,+
CCOc1cc(N2CCOCC2)c(OCC)cc1NC(=O)COC(=O)c1c(C)noc1C,2%,.,.,.,.,.
CNc1nc(Cl)c(SC)c(N2CCOCC2)n1,126%,2%,2,23%,1%,-9
O=C(/C=C/c1ccccc1[N+](=O)[O-])c1ccccc1Br,?,-5%,14*,?,13%,47*
CSCC[C@@H](C(=O)NCCCCCCCCCCC(=O)N1CCN(C(=O)OC(C)(C)C)CC1)n1cc(CCO)nn1,14%,-2%,.,5.2µM*,1.9µM*,.
COc1ccc(OC(=O)NCCc2ccccc2)cc1,0%,-1%,33*,110%,110%,62*
CCN(CC)c1ccc(C=O)c(OC)c1,-3%,0%,3,-6%,156%,-7
Cc1c(C(=O)Nc2ccc3c(c2)OCO3)oc2ccccc12,?,-5%,43,255%,347%,121*
CCCCCCC(=O)Cc1cc(OC)c(OC)cc1C=C(C(=O)OCC)C(=O)OCC,.,2%,2,?,?,-9
O=C1c2ccccc2C(=O)c2c(NCCCN(CCO)CCO)cccc21,?,-1%,20,?,45%,69
Cc1nnc(SCC(=O)Nc2sc3c(c2C#N)CCCCC3)n1N,3%,-4%,20*,29%,.,51*
COc1ccc(CCC(=O)N2c3ccccc3N=C(c3ccc(C(F)(F)F)cc3)C2C(=O)NC2CCCC2)cc1 (stereo not drawn),1%,.,.,.,.,.
COc1ccc(/C=C/C(O)=C2/C(=O)N(C)C3(C)CC2c2ccccc2O3)cc1 (stereo not drawn),-2%,-6%,-3,13µM*,0%,-2
COc1cc(/C=C(\C#N)C(=O)NCc2cccs2)ccc1O,9%,-1%,19,23%,10%,4
